The target in assay [1] is Cellular tumor antigen p53 (Homo sapiens) (UniProt P04637). The assay can be described thus: Primary qHTS for small molecule compounds that upregulate eGFP-tagged delta133p53alpha (in N-terminal) cells. (AID 2060322). Also: nearly all actives have a fitted effect of over 75% in size. Also: potency is read from the fitted curve at half-maximal effect.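 As to activation: series mostly up to about 56 µM; 0% = DMSO vehicle and 100% = reference activator.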 The conditions noted are these: NCI-H358 eGFP-delta133p53alpha fluorescence, 24 h; activation: stronger effect = higher value. In a few lines:
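NCI-H358 cells pre-induced 24 h with 10 ng/ml doxycycline to express N-terminal eGFP-delta133p53alpha, then dosed 24 h at 37C without doxycycline; fixed, Hoechst-stained, GFP intensity by laser scanning cytometry, normalized to DMSO (0%) and 57.5 uM 5-azacytidine (100%).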
A general note: In qHTS, concentration-response curves come from the screen itself.

In assay [2] the target is Retinaldehyde dehydrogenase 3 (Homo sapiens) (UniProt P47895). Description: qHTS for Inhibitors of the Aldehyde Dehydrogenase Family (ALDH1A3) Primary screen (AID 2061315). Also: potency is read from the fitted curve at half-maximal effect.
A short description of assay [3]: BET inhibitor-based combinations targeting novel dependencies in MECOM-rearranged (r) AML: SET-2 cell line (AID 2202231).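 Also: plate controls were DMSO treated cells for no effect and wells without cells for full effect; nearly all actives have a fitted effect of over 35% in size.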 The settings on record: SET-2 AML cells viability, CellTiter-Glo luminescence, 48 h; viability: stronger effect = lower value, series mostly up to about 46 µM. The method in brief: (§1)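 Luminescent ATP readout (CellTiter-Glo) after 48 hr drug exposure gives viability. Curves span 11 concentrations and are normalized to DMSO and empty wells. Activity is reported as area under the curve and its Z-transform within each cell line.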

Assay [4] can be described thus: BET inhibitor-based combinations targeting novel dependencies in MECOM-rearranged (r) AML: OCI-AML3 cell line (AID 2202232).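 Also: series mostly up to about 46 µM; plate controls were DMSO vehicle wells for no effect and wells without cells for full effect; nearly all actives have a fitted effect of over 35% in size.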 The settings on record: Potency: OCI-AML3 viability. In a few lines:
as §1

The nature of assay [5]: BET inhibitor-based combinations targeting novel dependencies in MECOM-rearranged (r) AML: MV-4-11 cell line (AID 2202233).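 Also: plate controls were DMSO for no effect and blank wells for full effect; nearly all actives have a fitted effect of over 45% in size.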 The method in brief:
(§2)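 Luminescent ATP readout (CellTiter-Glo, 15 min at room temperature) after 48 hr drug exposure gave viability. Dose-response curves, normalized to DMSO and empty-well controls, were summarized as area under the curve and its mean-centred Z-score.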

Assay [6] in a line: BET inhibitor-based combinations targeting novel dependencies in MECOM-rearranged (r) AML: HNT-34 cell line (AID 2202234).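 Also: plate controls were vehicle wells for no effect and cell-free wells for full effect; nearly all actives have a fitted effect of over 35% in size.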 In a few lines:
as §2

Assay [7] in a line: BET inhibitor-based combinations targeting novel dependencies in MECOM-rearranged (r) AML: UCSD-AML1 cell line (AID 2202235).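 Also: series mostly up to about 46 µM; plate controls were DMSO vehicle wells for no effect and blank wells for full effect; nearly all actives have a fitted effect of over 40% in size.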 In a few lines: as §2
A short description of assay [8]: BET inhibitor-based combinations targeting novel dependencies in MECOM-rearranged (r) AML: AML-191 cell line (AID 2202236;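 also: plate controls were vehicle wells for no effect and wells without cells for full effect; nearly all actives have a fitted effect of over 35% in size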). The method in brief:
as §1

Assay [9] can be described thus: BET inhibitor-based combinations targeting novel dependencies in MECOM-rearranged (r) AML: AML-194 cell line (AID 2202237;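 also: plate controls were vehicle wells for no effect and wells without cells for full effect; nearly all actives have a fitted effect of over 40% in size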). The method in brief:
as §1

Where “and” joins values, the source holds several entries; their conditions need not be identical. Equal entries are not always repeated. Results filed as inconclusive are left out. Calls of active or inactive are those of the source. Calls follow the shape of the dose curve; as a rule, active = well fitted curve in the direction sought with a large enough effect; inconclusive = small, poorly fitted or top-dose-only effect, or another doubt; inactive = no such curve, though single readings can be large; an effect the other way counts as inactive or inconclusive.

What is called viability is a read-out of living cells in per cent, often relative to untreated cells.

Sequence of Cellular tumor antigen p53 (Homo sapiens) (P04637 whole entry, looked up): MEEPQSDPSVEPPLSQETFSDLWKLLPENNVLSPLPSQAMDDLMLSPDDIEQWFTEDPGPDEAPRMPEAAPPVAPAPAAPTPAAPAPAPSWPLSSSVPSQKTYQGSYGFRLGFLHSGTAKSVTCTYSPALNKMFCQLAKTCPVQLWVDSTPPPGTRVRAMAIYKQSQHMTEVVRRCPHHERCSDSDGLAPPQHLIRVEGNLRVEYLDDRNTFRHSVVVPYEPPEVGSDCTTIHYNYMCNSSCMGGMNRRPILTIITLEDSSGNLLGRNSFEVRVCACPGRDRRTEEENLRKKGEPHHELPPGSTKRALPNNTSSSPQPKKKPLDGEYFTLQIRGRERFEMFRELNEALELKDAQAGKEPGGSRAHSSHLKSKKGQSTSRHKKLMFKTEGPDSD

As to `COc1ccc([C@@]2(O)c3c(ccc4c3OC(C)(CCC=C(C)C)C=C4)NC(=O)[C@@H]2OC)cc1` (stereo not given in full), the activation in assay [1] is -6.87% (inactive). For the same molecule, the Potency result in [2] was “inactive”.
As for `COc1ccc(S(=O)(=O)Nc2nc(-c3cccc([N+](=O)[O-])c3)cs2)cc1OC`, in [1], the activation is 1.67% (inactive). Moreover, the Potency entry in assay [2] was “inactive”.
The matching figures for `CC[C@]1(O)C[C@@H]2CN(CCc3c([nH]c4ccccc34)[C@@](C(=O)OC)(c3cc4c(cc3OC)N(C)[C@H]3[C@@](O)(C(=O)OC)[C@H](OC(C)=O)[C@]5(CC)C=CCN6CC[C@]43[C@@H]65)C2)C1`: -35.1% (inactive) and “inactive”.
Taken in the same sequence, the figures for `CC1OC2OC(=O)C3(C)CC4C5(CO5)C5=CC(=O)OC(C)(C)C5=CC(=O)C4(C)C(C1=O)C23` (stereo not given) were 12.2% (inactive) and “inactive”.
The matching figures for `CCc1c[nH]c2ncnc(N3CC[C@](N)(CNC(=O)c4ccc(F)cc4F)C3)c12`: 22.3% (inactive) and “inactive”.
On to `C[C@@H]1C[C@@H]2O[C@H]2/C=C\C=C\C(=O)Cc2c(Cl)c(O)cc(O)c2C(=O)O1`, for which the Potency in assay [1] is 14.8 µM (active). The Potency result in assay [2] was “inactive”.
For the molecule `O=C(O)c1cc(O)c2cccc(O)c2c1O[C@@H]1O[C@H](CO)[C@@H](O)[C@H](O)[C@H]1O`, the activation in assay [1] was -20.5% (inactive). The Potency in [2] is 6.31 µM (active).
Taken in the same sequence, the figures for `COc1cc(/C=C/C(=O)NCCn2c(C(F)(F)F)cc3ccccc32)cc(OC)c1OC` were -3.67% (inactive) and “inactive”.
As for `COc1ccc(OC)c(C2C(C#N)=C(N)Oc3n[nH]c(-c4ccc5ccccc5c4)c32)c1` (stereo not given), the activation in assay [1] was -0.333% (inactive). The Potency entry in assay [2] is “inactive”.
Taken in the same sequence, the figures for `O=C(Cc1c(F)cccc1F)Nc1cc(OCc2ccc(Cl)cc2)ccn1` were 15.7% (inactive) and “inactive”.
As for `Cc1c2cc(c(C(=O)O)c1C)OC1OC(C(O)C(O)C1O)C(O)C(O)C1OC(O2)C(O)C(O)C1O` (stereo not given), the activation in [1] is -5.34% (inactive). For the same molecule, the Potency result in assay [2] was “inactive”.
Taken in the same sequence, the figures for `CCc1c(Cl)c(O)c(Cl)c(O)c1C(=O)O[C@H]1[C@H](O)[C@H](OC)[C@H](OC/C2=C\C=C\C[C@H](O)/C(C)=C\[C@H](CC)[C@@H](O[C@@H]3OC(C)(C)[C@@H](OC(=O)C(C)C)[C@H](O)[C@@H]3O)/C(C)=C/C(C)=C/C[C@@H]([C@@H](C)O)OC2=O)O[C@@H]1C` were -0.333% (inactive) and “inactive”.
In the case of `CN1C(CCl)Nc2cc(Cl)c(S(N)(=O)=O)cc2S1(=O)=O` (stereo not given), the activation in assay [1] was -11.7% (inactive) and -7.64% (inactive). For the same molecule, in [2], the Potency result is “inactive”.
On to `C/C(=C\Cc1c(O)c(Cl)c(C)c(C=O)c1O)CC/C=C(\C)[C@H]1CC(=O)C(C)(C)O1`, for which the activation in [1] was -20.6% (inactive). The Potency result in assay [2] is “inactive”.
As to `CC1=C2C[C@@]3(C)C(CCC[C@@H]3C)C(O)C2OC1=O` (stereo not given in full), the activation in [1] is -15.3% (inactive). The Potency result in [2] was “inactive”.
Taken in the same sequence, the figures for `COC(=O)[C@H](c1ccccc1Cl)N1CCC2SC(=O)C=C2C1` (stereo not given in full) were 16.3% (inactive) and “inactive”.
Consider `NC(=O)c1cccnc1`, for which, in [1], the activation was -14.2% (inactive) and 9.71% (inactive). Moreover, the viability in assay [3] is 106% (inactive). Further, the Potency result in assay [4], in [5], in assay [6], in assay [7], in assay [8] and in [9] was “inactive” each time.

Source of the values: PubChem BioAssay (NCATS).
